{"source": "PubChem BioAssay (EPA / NIEHS)", "note": "Where “and” joins values, the source holds several entries; their conditions need not be identical. Equal values may be shown once. Some compounds were tested as several samples or in several runs, with calls that do not always agree. Calls of active or inactive are those of the source. Rule for the calls: active = hit-call score of the fitted dose curve at least 0.9, where 1 is the maximum; inactive = score below 0.9."}
{"read-out": "Monocyte Chemoattractant Protein-1 (MCP1), CCL2 (gene 6347)", "test": "BSK_IMphg_MCP1: BioMAP Diversity Plus: IMphg Assay for Monocyte Chemoattractant Protein-1 (MCP1) Biomarker Activity (AID 2284253)", "details": "primary human endothelial cells with macrophages", "procedure": "BSK_IMphg is a cell-based, multiplexed-readout assay that uses venular endothelial cells and macrophages, a human vascular primary cell, with measurements taken at 24 hours after chemical dosing in a microplate: 96-well plate.BSK_IMphg_MCP1 is an assay component measured in the BSK_IMphg assay. It measures MCP-1 antibody related to regulation of gene expression using ELISA technology.Data from the assay component BSK_IMphg_MCP1 was analyzed at the endpoint, BSK_IMphg_MCP1, in the positive analysis fitting direction relative to DMSO as the negative control and baseline of activity. Using a type of binding reporter, gain or loss-of-signal activity can be used to understand protein changes. To generalize the intended target to other relatable targets, this assay endpoint is annotated to the 'cytokine' intended target family, where the subfamily is 'chemotactic factor'.\nThe levels of cell surface (or secreted, indicated by the prefix \"s\") biomarker endpoints were measured by ELISA. Overt cytotoxicity to cells in confluent adherent cultures (all systems other than the BT system) was assessed by measuring total protein levels using sulforhodamine B (SRB) staining in parallel cultures at the time of biomarker measurements, indicated as SRB endpoints. For proliferation assays for adherent cell types, individual cell types are cultured at sub-confluence and relative cell numbers quantified by SRB staining at time points optimized for each system (48 h: 3C and CASM3C systems; 72 h: BT and HDF3CGF systems; 96 h: SAg system). SRB was performed by staining cells with 0.1% SRB after fixation with 10% TCA and reading wells at 560 nm.Viability and proliferation of PBMC (T cells) was quantified by Alamar Blue reduction for the SAg and BT systems. For PBMC viability (referred to as PBMC Cytotoxicity within the assay endpoint names), cells were plated (75,000/well in a 96-well plate) and then chemical samples added for 1 h before addition of activators, SEB and TSST-1 (20 ng/mL final concentration each). Cells were incubated for 90 h. Then, Alamar Blue (20 uL/well) (Invitrogen, Cat DAL1100) was added for 6 h, and the plates were read with a fluorescence microplate reader at 546/580 nm (excitation/emission). For PBMC proliferation, cells were plated and activated as above but incubated for only 16 h prior to addition of Alamar Blue. Plates were read after 6 h."}
{"smiles": "O=C(O)C(F)(OC(F)(F)C(F)(OC(F)(F)C(F)(F)C(F)(F)F)C(F)(F)F)C(F)(F)F", "note": "(stereo not given)", "outcome": "inactive"}
{"smiles": "O=S(=O)(O)C(F)(F)C(F)(F)C(F)(F)C(F)(F)C(F)(F)C(F)(F)C(F)(F)F", "outcome": "inactive"}
{"smiles": "O=C(O)C=C(C(F)(F)F)C(F)(F)F", "outcome": "inactive", "AC50": "42.6 µM (active)"}
{"smiles": "FC(F)(F)C(F)(F)C(F)(F)C(F)(F)C(F)(F)C(F)(F)CCS", "outcome": "inactive"}
{"smiles": "NC(=O)C(F)(F)C(F)(F)C(F)(F)C(F)(F)F", "outcome": "inactive"}
{"smiles": "FC(F)(F)C(F)(F)C(F)(F)N(C(F)(F)C(F)(F)C(F)(F)F)C(F)(F)C(F)(F)C(F)(F)F", "outcome": "inactive"}
{"smiles": "FC(F)(F)C(F)(F)C(F)(F)CI", "outcome": "inactive"}
{"smiles": "C=CC(=O)OCC(F)(F)C(F)(F)C(F)(F)C(F)(F)COC(=O)C=C", "AC50": "30 µM (active)"}
{"smiles": "O=C(Cl)C(F)(F)C(F)(F)C(F)(F)C(F)(F)C(F)(F)C(F)(F)C(F)(F)C(F)(F)F", "AC50": "51.4 µM (active)", "outcome": "inactive"}
{"smiles": "O=S(=O)(OCCOC(F)(F)F)C(F)(F)F", "outcome": "inactive"}
{"smiles": "O=C(O)C(F)(F)C(F)(F)C(F)(F)C(F)(F)F", "outcome": "inactive"}
{"smiles": "FC(F)(I)C(F)(F)C(F)(F)C(F)(F)I", "outcome": "inactive"}
{"smiles": "COC(=O)CCC(F)(F)C(F)(F)C(F)(F)C(F)(F)F", "outcome": "inactive"}
{"smiles": "FC(F)(F)C(F)(F)C(F)(F)C(F)(F)C(F)(F)C(F)(F)C(F)(F)C(F)(F)F", "outcome": "inactive"}
{"smiles": "FC(F)(F)C(F)(F)C(F)(F)C(F)(F)C(F)(F)C(F)(F)C(F)(F)C(F)(F)CCS", "outcome": "inactive"}
{"smiles": "CCCCCCCCC(F)(F)C(F)(F)C(F)(F)C(F)(F)C(F)(F)C(F)(F)F", "outcome": "inactive"}
{"smiles": "C=CC(F)(F)C(F)(F)C(F)(F)C(F)(F)C(F)(F)C(F)(F)C(F)(F)C(F)(F)C=C", "outcome": "inactive"}
{"smiles": "O=S(=O)(OCC(F)F)C(F)(F)F", "outcome": "inactive"}
{"smiles": "O=C(O)C(F)(F)C(F)(F)C(F)(F)C(F)(F)C(F)(F)C(F)(F)C(F)(F)C(F)(F)C(F)(F)C(F)(F)C(F)(F)C(F)(F)F", "outcome": "inactive"}
{"smiles": "N=C(N)C(F)(F)C(F)(F)C(F)(F)C(F)(F)C(F)(F)C(F)(F)C(F)(F)F", "outcome": "inactive"}
{"smiles": "O=C(CC(=O)C(F)(F)C(F)(F)F)C(F)(F)F", "outcome": "inactive"}
{"smiles": "OCC(F)(F)C(F)(F)C(F)(F)C(F)F", "outcome": "inactive"}
{"smiles": "CC(C)(C)C(=O)CC(=O)C(F)(F)C(F)(F)C(F)(F)F", "outcome": "inactive"}
{"smiles": "FC(F)(Br)C(F)(F)C(F)(F)C(F)(F)C(F)(F)C(F)(F)Br", "outcome": "inactive"}
{"smiles": "O=P(O)(O)OCCC(F)(F)C(F)(F)C(F)(F)C(F)(F)C(F)(F)C(F)(F)F", "outcome": "inactive"}
{"smiles": "O=C(O)C(F)(F)C(F)(F)F", "outcome": "inactive"}
{"smiles": "O=C(O)C(F)(F)C(F)(F)C(F)(F)C(F)(F)C(F)(F)C(F)(F)C(F)(F)C(F)(F)Cl", "AC50": "48.6 µM (active)"}
{"smiles": "O=C(O)C(F)(F)C(F)(F)C(F)(F)F", "outcome": "inactive"}
{"smiles": "FC(F)(F)C(F)(F)CNCC(F)(F)C(F)(F)F", "outcome": "inactive"}
{"smiles": "FC(F)(F)C(F)(F)C(F)(F)C(F)(F)C(F)(F)C(F)(F)CC1CO1", "note": "(stereo not given)", "outcome": "inactive"}
{"smiles": "OCC(F)(F)C(F)(F)C(F)(F)C(F)(F)C(F)(F)C(F)(F)F", "outcome": "inactive"}
{"smiles": "FC1CC(F)(F)C(F)(F)C1(F)F", "note": "(stereo not given)", "outcome": "inactive"}
{"smiles": "OCCCC(F)(F)C(F)(F)C(F)(F)C(F)(F)C(F)(F)C(F)(F)C(F)(F)F", "AC50": "52 µM (active) and 24.2 µM (active)"}
{"smiles": "OCC(F)(F)C(F)(F)C(F)(F)F", "outcome": "inactive"}
{"smiles": "C=CC(=O)OCC(F)(F)C(F)(F)C(F)(F)C(F)(F)C(F)(F)C(F)(F)C(F)(F)F", "outcome": "inactive"}
{"smiles": "FC(F)(F)C(F)(F)C(F)(F)C(F)(F)C(F)(F)C(F)(F)C(F)(F)I", "outcome": "inactive"}
{"smiles": "CCO[Si](CCC(F)(F)C(F)(F)C(F)(F)C(F)(F)C(F)(F)C(F)(F)F)(OCC)OCC", "outcome": "inactive"}
{"smiles": "O=C(O)C(F)(F)C(F)(F)C(F)F", "outcome": "inactive"}
